Test results reported in PubChem BioAssay (NCATS).
Where “and” joins values, the source holds several entries; their conditions need not be identical. Equal values may be shown once. Inconclusive results are not listed. A call without a number means that no potency is given here. Calls of active or inactive are those of the source. Calls come from the whole dose curve; as a rule, active = well fitted curve in the direction sought with a large enough effect; inconclusive = small, poorly fitted or top-dose-only effect, or another doubt; inactive = no such curve, though single readings can be large; an effect the other way counts as inactive or inconclusive.

Assays:
[1] = qHTS of pediatric cancer cell lines to identify multiple opportunities for drug repurposing: Primary screen for TC32 cells (AID 1347089); note: nearly all actives have a fitted effect of over 60% in size
Outline: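 In the primary qHTS, MIPE compounds were tested at 11 concentrations (0.78 nM to 46 µM) and NPC compounds at 8 (0.59 nM to 46 µM) on TC32 cells for 48 h. CellTiter-Glo luminescence gave viability.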

[2] = qHTS of pediatric cancer cell lines to identify multiple opportunities for drug repurposing: Primary screen for DAOY cells (AID 1347090); note: nearly all actives have a fitted effect of over 55% in size
Outline: (§1)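 Viability measured as metabolically active cells via CellTiter-Glo luminescence following 48 hours of compound exposure, 11-point dilutions in confirmatory testing. 500-1,000 cells/well plated 5 hours before dosing; controls were DMSO and 2.3 µM bortezomib.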

[3] = qHTS of pediatric cancer cell lines to identify multiple opportunities for drug repurposing: Primary screen for SJ-GBM2 cells (AID 1347091)
Outline: as §1

[4] = qHTS of pediatric cancer cell lines to identify multiple opportunities for drug repurposing: Primary screen for A673 cells (AID 1347092); note: nearly all actives have a fitted effect of over 45% in size
Outline: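 48 h compound exposure, A673, 500-1,000 cells/well, 37 degrees C/5% CO2. MIPE: 11-point, 0.78 nM-46 µM; NPC: 8-point, 0.59 nM-46 µM (final). Readout CellTiter-Glo luminescence after 15 min RT.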

[5] = qHTS of pediatric cancer cell lines to identify multiple opportunities for drug repurposing: Primary screen for SK-N-MC cells (AID 1347093)
Outline: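 Metabolically active cells were quantified by ATP-dependent luminescence (CellTiter-Glo, 15 min at room temperature) following 48 h treatment. Cells had been plated at 500-1,000 per well and settled for 5 h beforehand.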

[6] = qHTS of pediatric cancer cell lines to identify multiple opportunities for drug repurposing: Primary screen for BT-37 cells (AID 1347094)
Outline: (§2)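 500-1,000 cells/well; 5 h pre-incubation 37 °C/5% CO2; compound pinned; 48 h; CellTiter-Glo, 15 min RT; luminescence. MIPE 11-pt from 0.78 nM, NPC 8-pt from 0.59 nM final. Bortezomib 2.3 µM final as positive control.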

[7] = qHTS of pediatric cancer cell lines to identify multiple opportunities for drug repurposing: Primary screen for NB-EBc1 cells (AID 1347095)
Outline: as §2
Potency is the fitted concentration of half-maximal effect.

SMILES	Potency [1]	Potency [2]	Potency [3]	Potency [4]	Potency [5]	Potency [6]	Potency [7]
CCCOc1ccc(C(=O)OCCN(CC)CC)cc1N	inactive	inactive	inactive	inactive	inactive	inactive	inactive
C[C@@H]1C[C@H]2[C@@H]3CCC4=CC(=O)C=C[C@]4(C)[C@@]3(Cl)[C@@H](O)C[C@]2(C)[C@@]1(OC(=O)c1ccco1)C(=O)CCl	inactive	18.7 µM (active)	9.35 µM (active)	590 nM (active)	2.96 µM (active)	21.7 µM (active)	11.8 µM (active)
CN(C)CCc1c[nH]c2ccc(CS(=O)(=O)N3CCCC3)cc12	inactive	inactive	inactive	inactive	inactive	inactive	inactive
CCc1c2c(nc3ccc(OC(=O)N4CCC(N5CCCCC5)CC4)cc13)-c1cc3c(c(=O)n1C2)COC(=O)[C@]3(O)CC	236 nM (active) and 739 nM (active)	13.3 µM (active) and 1.48 µM (active)	1.19 µM (active) and 590 nM (active)	1.06 µM (active) and 590 nM (active)	106 nM (active) and 105 nM (active)	389 nM (active) and 544 nM (active)	1.19 µM (active) and 332 nM (active)
CCn1cc(C(=O)O)c(=O)c2cc(F)c(N3CCNCC3)nc21	inactive	inactive	inactive	inactive	inactive	inactive	inactive
CC(C)(C#N)c1cc(Cn2cncn2)cc(C(C)(C)C#N)c1	inactive	inactive	inactive	inactive	inactive	inactive	inactive
CNC(=O)c1cc(Oc2ccc(NC(=O)Nc3ccc(Cl)c(C(F)(F)F)c3)cc2)ccn1	inactive	11.8 µM (active)	8.33 µM (active)	2960 nM (active)	3.32 µM (active)	21.7 µM (active)	5.26 µM (active)
COCCCOc1cc(C[C@@H](C[C@H](N)[C@@H](O)C[C@H](C(=O)NCC(C)(C)C(N)=O)C(C)C)C(C)C)ccc1OC	inactive	inactive	inactive	inactive	inactive	inactive	inactive
Nc1nc(N)nc(-c2cc(Cl)ccc2Cl)n1	inactive	inactive	inactive	inactive	inactive	inactive	inactive
Cc1noc(NS(=O)(=O)c2ccc(N)cc2)c1C	inactive	inactive	inactive	inactive	inactive	inactive	inactive
Cc1onc(-c2ccccc2Cl)c1C(=O)N[C@@H]1C(=O)N2[C@@H]1SC(C)(C)[C@@H]2C(=O)O	inactive	inactive	inactive	inactive	inactive	inactive	inactive
CC(C)OC(=O)OCOP(=O)(CO[C@H](C)Cn1cnc2c(N)ncnc21)OCOC(=O)OC(C)C	inactive	inactive	inactive	inactive	11.8 µM (active) and 15 µM (active)	inactive	inactive
CC(C)C1CCC(C(=O)N[C@H](Cc2ccccc2)C(=O)O)CC1 (some centres undefined)	inactive	inactive	inactive	inactive	inactive	inactive	inactive
CCc1cc(C(N)=S)ccn1	inactive	inactive	inactive	inactive	inactive	inactive	inactive
NS(=O)(=O)c1cc2c(cc1Cl)NC(C(Cl)Cl)NS2(=O)=O (centres undefined)	inactive	inactive	inactive	inactive	inactive	inactive	inactive
N[C@@H](C(=O)N[C@@H]1C(=O)N2C(C(=O)O)=C(Cl)CS[C@H]12)c1ccccc1	inactive	inactive	inactive	inactive	inactive	inactive	inactive
Cc1ncc([N+](=O)[O-])n1CCO	inactive	inactive	inactive	inactive	inactive	inactive	inactive
CCN(C)C(=O)Oc1cccc([C@H](C)N(C)C)c1	inactive	inactive	inactive	inactive	inactive	inactive	inactive
NC(=O)N1c2ccccc2CC(=O)c2ccccc21	inactive	inactive	inactive	inactive	inactive	inactive	inactive
O=C(O)CSCC(=O)NC1CCSC1=O (centres undefined)	inactive	inactive	inactive	inactive	inactive	inactive	inactive
CNNCc1ccc(C(=O)NC(C)C)cc1	inactive	inactive	inactive	inactive	inactive	inactive	inactive
NNC(=O)c1ccncc1	inactive	inactive	inactive	inactive	inactive	inactive	inactive
